Relative activity ratio, higher = derepression data for two compounds are collected here from PubChem BioAssay AID624301 (The Scripps Research Institute Molecular Screening Center, 2012).

The nature of the assay: DAX1 repression relief on CAT reporter, dose response, DAX1 inhibitor project, cell-based, CAT activity, absorbance, powder samples (AID 624301). Conditions: HEK293 Gal4-DAX1 CAT reporter, ELISA absorbance, CAT reporter alone; at 100 µM (top of the series). For orientation: ELISA stands for enzyme-linked immunosorbent assay.

Calls of active or inactive are those of the source.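 The calls were made as follows: active = relative activity ratio in the reporter plus Dax-1 wells above 5 or under 0.1 at any tested dose; inactive = ratio stays between 0.1 and 5 at every dose.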

`Cn1c(=O)n(C)c2cc(C(=O)Nc3ccc4c(c3)OCCO4)ccc21`: the relative activity ratio, higher = derepression is 0.59 (active).
For `Cn1c(=O)n(C)c2cc(C(=O)Nc3ccc4c(c3)OCO4)ccc21` the value was 0.92 (active).
